Data from PubChem BioAssay (NCI).
Values joined by “and” are separate entries in the source; they are usually repeats but may differ in a detail not shown here. Identical values can stand only once. This is part of a sample that, as a whole, favours compounds with a hit. Of some 83,000 tested, about 20% had one in any assay.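 Activity criterion: percent growth below 10, measured after cells in 96-well plates were exposed to a single compound concentration for 48 hours.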 Active and inactive are the calls of the source.

Tests used:
Assay in all cases: NCI-60 one-dose screen, 48 h (100 = growth as untreated, 0 = no growth, -100 = all killed)
Conditions in all cases: 10 µM unless noted
NCI-H23 lung = test system: NCI-H23 lung
NCI-H226 lung = test system: NCI-H226 lung
NCI-H322M lung = test system: NCI-H322M lung
HOP-62 NSCLC = test system: HOP-62 NSCLC
NCI-H460 lung = test system: NCI-H460 lung
HOP-92 NSCLC = test system: HOP-92 NSCLC
NCI-H522 lung = test system: NCI-H522 lung
A549/ATCC NSCLC = test system: A549/ATCC NSCLC
786-0 renal = test system: 786-0 renal
COLO 205 colon = test system: COLO 205 colon
DU-145 prostate = test system: DU-145 prostate
K-562 leukemia = test system: K-562 leukemia
MALME-3M melanoma = test system: MALME-3M melanoma
MDA-MB-231 breast = test system: MDA-MB-231 breast
RXF 393 renal = test system: RXF 393 renal
SF-268 CNS = test system: SF-268 CNS
SF-295 CNS = test system: SF-295 CNS
SF-539 CNS = test system: SF-539 CNS
UACC-257 melanoma = test system: UACC-257 melanoma
M14 melanoma = test system: M14 melanoma

Measured: growth

Cc1ccc(C(=O)N(CCCN)[C@@H](c2nc3cc(Cl)ccc3c(=O)n2Cc2ccccc2)C(C)C)cc1
inactive: NCI-H226 lung 22.6%
active: NCI-H23 lung 8.15% | NCI-H322M lung -9.48% | HOP-62 NSCLC -28% | NCI-H460 lung -72.4% | HOP-92 NSCLC -16.3% | NCI-H522 lung -45.9% | A549/ATCC NSCLC -40% | 786-0 renal -13.7% | COLO 205 colon -72.3% | DU-145 prostate 1.24% | K-562 leukemia -30.6% | MALME-3M melanoma -79% | MDA-MB-231 breast -75.7% | RXF 393 renal 6.94% | SF-268 CNS -21.8% | SF-295 CNS -60.4% | SF-539 CNS -75.2% | UACC-257 melanoma -56.6% | M14 melanoma -65.2%

Nc1nc(Cl)nc2c1ncn2C1OC(CO)C(O)C1O (stereo not given)
inactive: NCI-H23 lung 19.9% and 34.4% | NCI-H226 lung 110% | NCI-H322M lung 93.1% and 101% | HOP-62 NSCLC 46.6% and 63.7% | NCI-H460 lung 80% and 87.4% | HOP-92 NSCLC 42.8% | NCI-H522 lung 50.6% and 52.1% | A549/ATCC NSCLC 46.2% and 49.9% | 786-0 renal 24.1% and 37.5% | COLO 205 colon 70% | DU-145 prostate 64.8% and 44.9% | K-562 leukemia 67% | MALME-3M melanoma 74.7% and 76.4% | MDA-MB-231 breast 71.1% and 90.7% | RXF 393 renal 123% and 118% | SF-268 CNS 57.6% and 63.4% | SF-295 CNS 102% and 103% | SF-539 CNS 91.7% and 111% | UACC-257 melanoma 99.1% and 85.9%
active: M14 melanoma -14% and 4.59%

CSc1nnc(-c2cc3c([nH]c4ccccc43)c(-c3cccc(O)c3)n2)n1-c1ccc(C)cc1
active: NCI-H522 lung -2.1% | RXF 393 renal 2.76% | M14 melanoma 6.07%
inactive: NCI-H23 lung 70.9% | NCI-H226 lung 57.6% | NCI-H322M lung 70.3% | HOP-62 NSCLC 44.9% | NCI-H460 lung 11.4% | HOP-92 NSCLC 21.3% | A549/ATCC NSCLC 29.4% | 786-0 renal 37.8% | COLO 205 colon 76.5% | DU-145 prostate 62.8% | K-562 leukemia 10.2% | MALME-3M melanoma 42% | MDA-MB-231 breast 25.7% | SF-268 CNS 48.7% | SF-295 CNS 15% | SF-539 CNS 32.3% | UACC-257 melanoma 42.5%

COc1cc(CNC(=O)CCCC/C=C/C(C)C)ccc1OCc1cn(-c2ccc([N+](=O)[O-])cc2)nn1
inactive: NCI-H23 lung 83.2% | NCI-H226 lung 89.6% | NCI-H322M lung 97.9% | HOP-62 NSCLC 80.9% | NCI-H460 lung 99.8% | HOP-92 NSCLC 90.3% | NCI-H522 lung 78.2% | A549/ATCC NSCLC 84.1% | 786-0 renal 93.7% | COLO 205 colon 118% | DU-145 prostate 105% | K-562 leukemia 74.5% | MALME-3M melanoma 98.4% | MDA-MB-231 breast 75.3% | RXF 393 renal 99.7% | SF-268 CNS 86.1% | SF-295 CNS 89% | SF-539 CNS 104% | UACC-257 melanoma 82.6% | M14 melanoma 89.7%

O=C(CCl)N(O)c1ccc(/C=C/c2ccccc2)cc1
inactive: NCI-H23 lung 70.7% and 74.2% | NCI-H226 lung 56.9% | NCI-H322M lung 99.5% and 91.5% | HOP-62 NSCLC 96.5% | NCI-H460 lung 85.4% and 73% | HOP-92 NSCLC 81.8% | NCI-H522 lung 61.5% and 30.4% | A549/ATCC NSCLC 90.3% and 65% | 786-0 renal 84% and 78.3% | COLO 205 colon 92.9% and 83.1% | DU-145 prostate 90.3% and 86.6% | K-562 leukemia 64% and 46.1% | MALME-3M melanoma 95.3% and 84.2% | MDA-MB-231 breast 82.1% and 66.5% | RXF 393 renal 99.9% and 71.3% | SF-268 CNS 84.7% and 72.8% | SF-295 CNS 95.5% and 80.9% | SF-539 CNS 94.3% and 93.4% | UACC-257 melanoma 103% | M14 melanoma 75% and 71.8%

N#Cc1c(-c2cccc(F)c2)cc(-c2cccnc2)[nH]c1=O
inactive: NCI-H23 lung 105% | NCI-H226 lung 101% | NCI-H322M lung 101% | HOP-62 NSCLC 95.7% | NCI-H460 lung 109% | HOP-92 NSCLC 110% | NCI-H522 lung 90.1% | A549/ATCC NSCLC 101% | 786-0 renal 97.6% | COLO 205 colon 108% | DU-145 prostate 107% | K-562 leukemia 95.3% | MALME-3M melanoma 103% | MDA-MB-231 breast 104% | RXF 393 renal 112% | SF-268 CNS 103% | SF-295 CNS 102% | SF-539 CNS 99.3% | UACC-257 melanoma 112% | M14 melanoma 102%

COc1cc(C(=O)c2ccccc2C(=O)O)c(OC)c2c1CCCC2
inactive: NCI-H23 lung 98.2% and 94.4% | NCI-H226 lung 108% | NCI-H322M lung 108% and 101% | HOP-62 NSCLC 106% | NCI-H460 lung 103% and 107% | HOP-92 NSCLC 95.8% | NCI-H522 lung 106% and 145% | A549/ATCC NSCLC 97.5% and 101% | 786-0 renal 94.2% and 97.6% | COLO 205 colon 114% and 108% | DU-145 prostate 99% and 106% | K-562 leukemia 85.7% and 84.7% | MALME-3M melanoma 90.5% and 97.3% | MDA-MB-231 breast 87.8% and 101% | RXF 393 renal 107% and 100% | SF-268 CNS 92.5% and 101% | SF-295 CNS 97% and 102% | SF-539 CNS 97.3% and 103% | UACC-257 melanoma 95.9% and 99.5% | M14 melanoma 94.4% and 97.6%
